Source: PubChem BioAssay (EPA / NIEHS)
Calls of active or inactive are those of the source. The calls were made as follows: active = hit-call score of the fitted dose curve at least 0.9, where 1 is the maximum; inactive = score below 0.9.

Tests used:
Conditions in all cases: mRNA level, 48 h; actives raise or lower the signal
[1] = read-out: Glutamate-cysteine ligase catalytic (GCLC), GCLC (gene 2729); test: LTEA_HepaRG_GCLC: Life Technologies and Expression Analysis (LTEA) Assay for Glutamate-cysteine ligase catalytic (GCLC) using HepaRG (AID 2283498)
In short: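 Read-out is GCLC transcript level by Fluidigm-based TaqMan qRT-PCR, normalized to three housekeeping genes and fitted in both directions relative to 0.5% DMSO. Human HepaRG cells received chemicals for 48 h, up to 100 uM.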

[2] = read-out: growth arrest and DNA damage 45 (GADD45G), GADD45G (gene 10912); test: LTEA_HepaRG_GADD45G: Life Technologies and Expression Analysis (LTEA) Assay for growth arrest and DNA damage 45 (GADD45G) using HepaRG (AID 2283499)
In short: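 Concentration-response in HepaRG: 48 h dosing, 0.5% DMSO, highest level 100 uM. GADD45G expression by qRT-PCR, normalised to endogenous controls; bidirectional fit to DMSO.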

[3] = read-out: Glutamate-cysteine ligase regulatory (GCLM), GCLM (gene 2730); test: LTEA_HepaRG_GCLM: Life Technologies and Expression Analysis (LTEA) Assay for Glutamate-cysteine ligase regulatory (GCLM) using HepaRG (AID 2283500)
In short: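 Human liver HepaRG cultures receive test chemicals for 48 hours at up to 100 uM in 0.5% DMSO. GCLM expression is measured by qRT-PCR and analysed for increases or decreases against vehicle.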

[4] = read-out: Glutathione S-transferase M3 (GSTM3), GSTM3 (gene 2947); test: LTEA_HepaRG_GSTM3: Life Technologies and Expression Analysis (LTEA) Assay for Glutathione S-transferase M3 (GSTM3) using HepaRG (AID 2283501)
In short: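 Expression of GSTM3 is determined by qRT-PCR in human liver HepaRG cells treated 48 h with an 8-point half-log range from 100 uM in 0.5% DMSO.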

[5] = read-out: Heat shock 70 kDa protein 1 (HSPA1A), gene 3303; test: LTEA_HepaRG_HSPA1A: Life Technologies and Expression Analysis (LTEA) Assay for Heat shock 70 kDa protein 1 (HSPA1A) using HepaRG (AID 2283502)
In short: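 HSPA1A induction in human HepaRG liver cells is measured after 48 h of chemical treatment (100 uM maximum, 0.5% DMSO vehicle). Expression comes from qRT-PCR normalized to endogenous controls.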

[6] = read-out: Hypoxia-inducible factor 1-alpha (Homo sapiens) (UniProt Q16665); test: LTEA_HepaRG_HIF1A: Life Technologies and Expression Analysis (LTEA) Assay for Hypoxia-inducible factor 1 (HIF1A) Trancription factor using HepaRG (AID 2283503);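 also: HIF1A transcript by TaqMan qRT-PCR normalized to ACTB GAPDH and POLR2A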
In short: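 HepaRG, 48 h exposure, 8-pt half-log series from 100 uM, 0.5% DMSO vehicle, duplicates. Readout: HIF1A transcript by qRT-PCR (Fluidigm array), housekeeping-normalised. Bidirectional curve fit vs DMSO baseline.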

[7] = read-out: 3-Hydroxy-3-Methylglutaryl-CoA Synthase 2 (HMGCS2), HMGCS2 (gene 3158); test: LTEA_HepaRG_HMGCS2: Life Technologies and Expression Analysis (LTEA) Assay for 3-Hydroxy-3-Methylglutaryl-CoA Synthase 2 (HMGCS2) using HepaRG (AID 2283504)
In short: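 This steatosis marker was read as HMGCS2 mRNA change in HepaRG cells treated 48 h with up to 100 uM chemical. Normalisation used housekeeping genes; activity in either direction was fitted relative to 0.5% DMSO vehicle.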

[8] = read-out: HGF (gene 3082); test: LTEA_HepaRG_HGF: Life Technologies and Expression Analysis (LTEA) Assay for Hepatocyte Growth Facto (HGF) using HepaRG (AID 2283505)
In short: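 Using HepaRG monolayers kept in 0.5% DMSO, chemicals were tested in duplicate over eight half-log concentrations from 100 uM for 48 h. Endpoint: HGF mRNA change relative to DMSO, normalized to ACTB/GAPDH/POLR2A.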

[9] = read-out: Insulin Like Growth Factor 1 (IGF1), IGF1 (gene 3479); test: LTEA_HepaRG_IGF1: Life Technologies and Expression Analysis (LTEA) Assay for Insulin Like Growth Factor 1 (IGF1) using HepaRG (AID 2283506)
In short: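 Using human HepaRG liver cells, IGF1 transcript induction or suppression is measured 48 h after dosing across eight concentrations capped at 100 uM. Values derive from bidirectional concentration-response fitting with DMSO as baseline.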

[10] = read-out: Intercellular Adhesion Molecule 1 (ICAM1), ICAM1 (gene 3383); test: LTEA_HepaRG_ICAM1: Life Technologies and Expression Analysis (LTEA) Assay for Intercellular Adhesion Molecule 1 (ICAM1) using HepaRG (AID 2283507)
In short: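 Using the human liver line HepaRG, compounds are tested in duplicate over 48 h at concentrations up to 100 uM. Expression is determined by TaqMan qRT-PCR, normalized to endogenous controls, and analysed relative to 0.5% DMSO vehicle.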

[11] = read-out: Insulin-like growth factor-binding protein 1 (IGFBP1), IGFBP1 (gene 3484); test: LTEA_HepaRG_IGFBP1: Life Technologies and Expression Analysis (LTEA) Assay for Insulin-like growth factor-binding protein 1 (IGFBP1) using HepaRG (AID 2283508)
In short: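 HepaRG, 48 h, 8 conc. (max 100 uM, half-log), duplicates, 0.5% DMSO. Readout: TaqMan qRT-PCR, ACTB/GAPDH/POLR2A normalisation. Fit: bidirectional vs DMSO.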

[12] = read-out: Interleukin 6 Receptor (IL6R), IL6R (gene 3570); test: LTEA_HepaRG_IL6R: Life Technologies and Expression Analysis (LTEA) Assay for Interleukin 6 Receptor (IL6R) using HepaRG (AID 2283510);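 as to AC50: differentiated human HepaRG liver cells in serum-free induction medium; TaqMan qRT-PCR signal normalized to ACTB GAPDH and POLR2A housekeeping genes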
In short: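 Concentration-response in human liver HepaRG cells: eight concentrations from 100 uM downward by half-logs, 48 h exposure, 0.5% DMSO vehicle. IL6R mRNA change measured by qRT-PCR and fitted in both directions relative to vehicle.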

[13] = read-out: Potassium channel subfamily K member 1 (KCNK1), KCNK1 (gene 3775); test: LTEA_HepaRG_KCNK1: Life Technologies and Expression Analysis (LTEA) Assay for Potassium channel subfamily K member 1 (KCNK1) using HepaRG (AID 2283511)
In short: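 Gain or loss of KCNK1 mRNA is the read-out, quantified by qRT-PCR against three housekeeping genes after 48 h chemical treatment of human HepaRG liver cells. Concentrations ran from 100 uM downward in half-log steps, vehicle 0.5% DMSO.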

[14] = read-out: Keratin 19 (KRT19), KRT19 (gene 3880); test: LTEA_HepaRG_KRT19: Life Technologies and Expression Analysis (LTEA) Assay for Keratin 19 (KRT19) using HepaRG (AID 2283512)
In short: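 Readout is qRT-PCR of KRT19 mRNA, normalized to ACTB, GAPDH and POLR2A, from HepaRG cells treated 48 h with eight-point half-log dilutions topping at 100 uM. Activity in either direction is scored relative to 0.5% DMSO vehicle.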

[15] = read-out: JUN Transcription Factor, JUN (gene 3725); test: LTEA_HepaRG_JUN: Life Technologies and Expression Analysis (LTEA) Assay for JUN Transcription Factor using HepaRG (AID 2283513)
In short: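 Human HepaRG liver cells receive test chemicals in 0.5% DMSO for 48 h across an eight-point range topping at 100 uM. Expression changes in JUN are scored in both directions against the DMSO vehicle.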

[16] = read-out: Lipoprotein lipase (LPL), LPL (gene 4023); test: LTEA_HepaRG_LPL: Life Technologies and Expression Analysis (LTEA) Assay for Lipoprotein lipase (LPL) using HepaRG (AID 2283515)
In short: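 Read-out is LPL transcript level by qRT-PCR, normalized to three housekeeping genes and fitted bidirectionally against the DMSO control. Human HepaRG cells received chemicals for 48 h at up to 100 uM.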

[17] = read-out: MicroRNA 122 (MIR122), gene 406906; test: LTEA_HepaRG_MIR122: Life Technologies and Expression Analysis (LTEA) Assay for MicroRNA 122 (MIR122) using HepaRG (AID 2283516); also: the transcript read is the microRNA miR-122
In short: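 HepaRG, 48 h exposure, 8-pt half-log from 100 uM, 0.5% DMSO; TaqMan qRT-PCR; bidirectional fit vs DMSO.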

[18] = read-out: matrix metalloproteinase-10 (MMP10), MMP10 (gene 4319); test: LTEA_HepaRG_MMP10: Life Technologies and Expression Analysis (LTEA) Assay for matrix metalloproteinase-10 (MMP10) using HepaRG (AID 2283517)
In short: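 Gain or loss of MMP10 mRNA is fitted relative to the 0.5% DMSO vehicle. The human hepatic line HepaRG receives a 48-hour serum-free exposure, in duplicate, with a maximum concentration of 100 uM.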

[19] = read-out: MYC, MYC (gene 4609); test: LTEA_HepaRG_MYC: Life Technologies and Expression Analysis (LTEA) Assay for MYC using HepaRG (AID 2283518)
In short: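 Expression changes were scored by TaqMan qRT-PCR with ACTB, GAPDH and POLR2A normalization. Cultures in serum-free induction medium received duplicate 8-point concentration series, highest 100 uM, for 48 h; DMSO (0.5%) served as baseline.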

[20] = read-out: Interleukin 6 (IL6), IL6 (gene 3569); test: LTEA_HepaRG_IL6: Life Technologies and Expression Analysis (LTEA) Assay for Interleukin 6 (IL6) using HepaRG (AID 2283509)
In short: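 HepaRG, ~100,000 cells/well, 48 h pre-culture; serum-free induction medium; cmpd 8-pt half-log from 100 uM, 0.5% DMSO, duplicate, 48 h. Lysis in RLT, TaqMan qRT-PCR; gain or loss vs DMSO.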

Chain of Hypoxia-inducible factor 1-alpha (Homo sapiens) (Q16665 whole entry, looked up): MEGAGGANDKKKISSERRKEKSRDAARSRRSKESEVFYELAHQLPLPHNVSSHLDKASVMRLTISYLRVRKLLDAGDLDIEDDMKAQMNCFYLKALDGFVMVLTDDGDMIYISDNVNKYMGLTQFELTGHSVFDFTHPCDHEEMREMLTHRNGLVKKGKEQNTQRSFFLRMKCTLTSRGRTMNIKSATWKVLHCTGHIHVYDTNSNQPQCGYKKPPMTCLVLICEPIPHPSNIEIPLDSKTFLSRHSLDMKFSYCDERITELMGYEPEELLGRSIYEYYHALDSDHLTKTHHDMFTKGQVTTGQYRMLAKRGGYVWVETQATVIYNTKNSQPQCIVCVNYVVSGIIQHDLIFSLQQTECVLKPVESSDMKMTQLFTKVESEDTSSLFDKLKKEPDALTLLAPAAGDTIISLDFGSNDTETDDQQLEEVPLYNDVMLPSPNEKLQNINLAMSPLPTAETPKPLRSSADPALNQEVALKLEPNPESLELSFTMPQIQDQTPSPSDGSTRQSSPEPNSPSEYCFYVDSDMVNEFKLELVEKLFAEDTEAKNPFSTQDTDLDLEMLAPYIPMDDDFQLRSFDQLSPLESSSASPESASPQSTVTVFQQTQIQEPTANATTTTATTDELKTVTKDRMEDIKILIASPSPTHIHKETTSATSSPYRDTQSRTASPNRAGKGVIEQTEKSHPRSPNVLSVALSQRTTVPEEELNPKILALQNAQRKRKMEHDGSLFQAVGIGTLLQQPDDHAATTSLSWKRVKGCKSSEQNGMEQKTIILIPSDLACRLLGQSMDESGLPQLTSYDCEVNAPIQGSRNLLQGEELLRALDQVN

Cc1[nH]nc2c1N=C(c1ccccc1Cl)c1cc([N+](=O)[O-])ccc1N2
AC50 [1]: 2.83 µM (active) | AC50 [2]: 0.557 µM (active) | outcome [3]: inactive | AC50 [4]: 50 µM (active) | outcome [5]: inactive | outcome [6]: inactive | AC50 [7]: 28.8 µM (active) | AC50 [8]: 2.84 µM (active) | AC50 [9]: 1.88 µM (active) | outcome [10]: inactive | AC50 [11]: 79.6 µM (active) | outcome [12]: inactive | AC50 [13]: 3.09 µM (active) | AC50 [14]: 1.24 µM (active) | AC50 [15]: 20.5 µM (active) | AC50 [16]: 13 µM (active) | AC50 [17]: 7.26 µM (active) | AC50 [18]: 5.91 µM (active) | AC50 [19]: 82 µM (active)

O=C(CCCN1CCC(O)(c2ccc(Cl)cc2)CC1)c1ccc(F)cc1
AC50 [1]: 77.1 µM (active) | AC50 [2]: 50 µM (active) | AC50 [3]: 71.9 µM (active) | outcome [4]: inactive | AC50 [5]: 74.3 µM (active) | AC50 [7]: 84.4 µM (active) | AC50 [9]: 78.5 µM (active) | AC50 [10]: 75 µM (active) | AC50 [11]: 71.1 µM (active) | AC50 [20]: 80.9 µM (active) | AC50 [12]: 50 µM (active) | AC50 [13]: 84.4 µM (active) | AC50 [14]: 36.7 µM (active) | AC50 [15]: 82.7 µM (active) | AC50 [16]: 34.4 µM (active) | outcome [17]: inactive | AC50 [18]: 82.4 µM (active) | AC50 [19]: 73.6 µM (active)

CCC(C)c1ccccc1O (stereo unspecified)
outcome [1]: inactive | outcome [2]: inactive | outcome [3]: inactive | outcome [4]: inactive | outcome [5]: inactive | outcome [7]: inactive | outcome [8]: inactive | outcome [9]: inactive | outcome [10]: inactive | outcome [11]: inactive | outcome [20]: inactive | outcome [12]: inactive | outcome [13]: inactive | outcome [14]: inactive | outcome [15]: inactive | outcome [16]: inactive | outcome [17]: inactive | outcome [18]: inactive | outcome [19]: inactive

O=C1NS(=O)(=O)c2ccccc21
outcome [1]: inactive | outcome [2]: inactive | outcome [3]: inactive | outcome [4]: inactive | outcome [5]: inactive | outcome [6]: inactive | outcome [7]: inactive | outcome [8]: inactive | outcome [9]: inactive | outcome [10]: inactive | outcome [11]: inactive | outcome [20]: inactive | outcome [12]: inactive | outcome [13]: inactive | outcome [14]: inactive | outcome [15]: inactive | outcome [16]: inactive | outcome [17]: inactive | outcome [18]: inactive | outcome [19]: inactive
